Reference: PubChem BioAssay (NCI)
About 83,000 compounds went through this panel and 20% of them were active in at least one assay; those are over-represented in the sample as a whole.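 Compound tested at a single concentration for 48 hours in 96-well plates; a percent growth value below 10 was scored as active.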 Values without a mark were called inactive. Active and inactive are the calls of the source.

test system: 786-0 renal; test: NCI-60 one-dose screen, 48 h (100 = growth as untreated, 0 = no growth, -100 = all killed); conditions: 10 µM unless noted

| Compound | growth |
| --- | --- |
| CN(Cc1cnc2nc(N)nc(N)c2n1)c1ccc(C(=O)N[C@@H](CCc2nn[nH]n2)c2nn[nH]n2)cc1 | 26.8% |
| C[C@]12CC[C@@H]3c4cc(OC(F)F)c(O)cc4CC[C@H]3[C@@H]1CC[C@@H]2OS(N)(=O)=O | 56.4% |
| C[C@H](NC(=O)[C@@H]1CSSC[C@@H](NC(=O)c2nc3ccccc3cc2O)C(=O)NCC(=O)N1C)c1ccccc1 | -37.2% (active) |
| C=CCOC1=CC(=O)c2ccccc2C1=O | 102% |
| O=C(NCCc1ccc(O)c(O)c1)C12CC3CC(CC(C3)C1)C2 | 87.9% |
| COc1ccc2c(c1)O/C(=C\c1cccc(OCC(=O)Nc3nc4ccccc4s3)c1)C2=O | 92.2% |
| Cn1c(=O)c2c(nc(Cl)n2CCl)n(C)c1=O | 90.4% |
| Cc1cc(C)c2c(-c3nnc(N)s3)cc(=O)oc2c1 | 99.4% |
| O=c1[nH][n+](-c2ccc(Cl)cc2)no1 | 61.2% |
| COC1=CC(=O)C[C@@H](C)[C@]12Oc1c(Cl)c(OC)cc(OC)c1C2=O | 99.2% |
| Cc1cc(Cl)nc(NCc2cc(Nc3ccnc4cc(Cl)ccc34)ccc2F)n1 | 76% |
| c1ccc2c(c1)nc(CN1CCOCC1)n1cc(N3CCCC3)nc21 | 91.8% |
| O=Cc1c[nH]c2ccc(-c3csc4ccccc34)cc12 | 58.4% |
| N#C/C(=C\c1ccc2c(c1)OCO2)n1nnc2cc(F)c(F)cc21 | 89.2% |
| N#Cc1c(N2CCNCC2)nc2sc3cc(Cl)c(Cl)cc3n2c1=N | 105% |
